The target in experiment [1] is Acetylcholinesterase (Homo sapiens) (UniProt P22303). Put plainly: Acetylcholinesterase (AChE) small molecule antagonists: fluorescence cell-based qHTS assay (AID 1347398; calls by dose curve; also: nearly all actives have a fitted effect of over 50% in size). The following applies: Potency: AChE activity. In a few lines:
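Cellular AChE inhibition: SH-SY5Y cells treated with test chemical for 30 min at 37 C, then acetylthiocholine hydrolysis followed over 40 min at room temperature via thiocholine-reactive Thiolite Green fluorescence (490/520 nm).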

Experiment [2] shares this target. Description: Acetylcholinesterase (AChE) small molecule antagonists: enzyme-based qHTS assay with human liver microsomes (AID 1347399; calls by dose curve; also: nearly all actives have a fitted effect of over 60% in size). The following applies: Potency: qHTS inhibition. In a few lines: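 Recombinant human AChE (50 mU/mL in the enzyme mix) and human liver microsomes (0.25 mg/mL final) were preincubated with compound and NADPH (0.25 mg/mL final) for 30 min at 37 C. Acetylthiocholine/DTNB was then added; thiocholine was read colorimetrically after 10 min at room temperature.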
Background: Quantitative high-throughput screening tests each substance at several concentrations.

Experiment [3] addresses Cytochrome P450 2D6 (Homo sapiens) (UniProt P10635). Put plainly: Cytochrome P450 Family 2 Subfamily D Member 6 (CYP2D6) small molecule antagonists: luciferase reporter qHTS assay (AID 1671196). Also: nearly all actives have a fitted effect of over 50% in size. In a few lines: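 Room-temperature luminescent CYP2D6 activity assay: compound preincubated 10 min with enzyme–substrate mix, NADPH-initiated reaction 1 h, detection reagent 20 min before reading.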
(Reporter assays use an easily measured gene product as a stand-in for the process of interest.)

Experiment [4] addresses Cytochrome P450 2C19 (Homo sapiens) (UniProt P33261). Put plainly: Cytochrome P450 Family 2 Subfamily C Member 19 (CYP2C19) small molecule antagonists: luciferase reporter qHTS assay (AID 1671197). Also: nearly all actives have a fitted effect of over 65% in size. In outline: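 First, compounds are pinned into enzyme-substrate mix and held 10 min at room temperature. Second, NADPH regeneration solution is added and plates incubate 1 h at 37C. Third, detection reagent is added and luminescence read after 20 min.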

Experiment [5] addresses Cytochrome P450 2C9 (Homo sapiens) (UniProt P11712). Put plainly: Cytochrome P450 Family 2 Subfamily C Member 9 (CYP2C9) small molecule antagonists: luciferase reporter qHTS assay (AID 1671198). Also: nearly all actives have a fitted effect of over 50% in size. In a few lines: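 CYP2C9 activity was measured with a P450-Glo proluciferin substrate. Enzyme–substrate mix was held with compound for 10 min at room temperature, then NADPH regeneration solution was added for 1 h at 37C. Luciferin product was read as luminescence.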

Experiment [6] addresses Cytochrome P450 1A2 (Homo sapiens) (UniProt P05177). Description: Cytochrome P450 Family 1 Subfamily A Member 2 (CYP1A2) small molecule antagonists: luciferase reporter qHTS assay (AID 1671199). Also: nearly all actives have a fitted effect of over 50% in size. In a few lines: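 Room-temperature CYP1A2 reaction with proluciferin substrate: compounds added from DMSO, 10 min preincubation, NADPH regeneration for 1 h. Luciferin detection reagent then added; luminescence recorded as RLU.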

Experiment [7] deals with Voltage-gated inwardly rectifying potassium channel KCNH2 (Homo sapiens) (UniProt Q12809). Put plainly: Human Ether-a-go-go-Related Gene (hERG) channel small molecule antagonists: fluorescence cell-based qHTS assay (AID 1671200). Also: nearly all actives have a fitted effect of over 50% in size. In a few lines:
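U2OS cells expressing the channel were plated at 1000 cells/well, incubated overnight at 37 C, then loaded with FluxOR II thallium-sensitive dye for 1 h at room temperature in the dark, with a further 10 min at room temperature before stimulation.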

In experiment [8] the target is Cytochrome P450 3A4 (Homo sapiens) (UniProt P08684). Description: Cytochrome P450 Family 3 Subfamily A Member 4 (CYP3A4) small molecule antagonists: luciferase reporter qHTS assay (AID 1671201). Also: nearly all actives have a fitted effect of over 50% in size. In outline:
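P450-Glo CYP3A4 system with proluciferin substrate; compounds preincubated 10 min RT with enzyme-substrate mix, then NADPH regeneration added for 1 h RT. Detection reagent 20 min, luminescence read as relative luminescence units.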

The structures appear in SMILES notation. Unmarked numbers belong to inactive results. Records with an inconclusive call do not appear. Calls of active or inactive are those of the source. Unless noted, calls follow the shape of the dose curve; as a rule, active = well fitted curve in the direction sought with a large enough effect in the repeat runs; inconclusive = weak or mixed curves; inactive = no such curve, though single readings can be large; an effect the other way counts as inactive or inconclusive.

From PubChem BioAssay (Tox21) come the findings set out here.
Potency is read from the fitted curve at half-maximal effect.

Cytochrome P450 2D6 (Homo sapiens), sequence (P10635 whole entry, looked up): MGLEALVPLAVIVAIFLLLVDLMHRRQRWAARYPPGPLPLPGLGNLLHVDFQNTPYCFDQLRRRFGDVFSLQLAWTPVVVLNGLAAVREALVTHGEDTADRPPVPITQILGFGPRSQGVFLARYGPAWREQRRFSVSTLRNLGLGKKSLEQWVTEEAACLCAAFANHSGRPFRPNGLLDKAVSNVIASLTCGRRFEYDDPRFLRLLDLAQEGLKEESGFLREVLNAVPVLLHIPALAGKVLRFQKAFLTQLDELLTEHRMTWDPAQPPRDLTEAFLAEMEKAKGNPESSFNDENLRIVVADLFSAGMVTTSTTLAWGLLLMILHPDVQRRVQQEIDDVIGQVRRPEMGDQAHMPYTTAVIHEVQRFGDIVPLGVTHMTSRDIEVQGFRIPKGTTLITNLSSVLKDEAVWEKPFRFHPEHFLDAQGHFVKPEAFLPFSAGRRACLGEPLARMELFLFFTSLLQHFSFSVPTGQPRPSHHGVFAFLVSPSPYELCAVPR
Acetylcholinesterase (Homo sapiens), sequence (P22303 whole entry, looked up): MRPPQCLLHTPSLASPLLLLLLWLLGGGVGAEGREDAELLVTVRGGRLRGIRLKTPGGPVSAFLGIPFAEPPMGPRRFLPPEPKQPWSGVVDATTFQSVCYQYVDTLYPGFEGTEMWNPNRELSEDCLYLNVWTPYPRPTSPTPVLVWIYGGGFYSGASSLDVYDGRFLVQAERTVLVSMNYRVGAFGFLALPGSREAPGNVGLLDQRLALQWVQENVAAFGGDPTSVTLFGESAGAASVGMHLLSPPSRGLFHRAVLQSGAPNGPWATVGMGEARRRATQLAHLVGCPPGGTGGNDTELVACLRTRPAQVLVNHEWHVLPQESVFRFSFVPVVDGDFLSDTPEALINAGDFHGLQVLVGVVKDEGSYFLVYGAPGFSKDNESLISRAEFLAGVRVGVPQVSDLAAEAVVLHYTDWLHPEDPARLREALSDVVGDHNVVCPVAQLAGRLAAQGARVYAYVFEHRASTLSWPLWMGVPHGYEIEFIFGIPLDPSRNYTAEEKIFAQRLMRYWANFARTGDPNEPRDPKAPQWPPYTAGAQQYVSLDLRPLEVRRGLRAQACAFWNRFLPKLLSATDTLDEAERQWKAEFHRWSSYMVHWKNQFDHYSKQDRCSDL
Cytochrome P450 3A4 (Homo sapiens), sequence (P08684 whole entry, looked up): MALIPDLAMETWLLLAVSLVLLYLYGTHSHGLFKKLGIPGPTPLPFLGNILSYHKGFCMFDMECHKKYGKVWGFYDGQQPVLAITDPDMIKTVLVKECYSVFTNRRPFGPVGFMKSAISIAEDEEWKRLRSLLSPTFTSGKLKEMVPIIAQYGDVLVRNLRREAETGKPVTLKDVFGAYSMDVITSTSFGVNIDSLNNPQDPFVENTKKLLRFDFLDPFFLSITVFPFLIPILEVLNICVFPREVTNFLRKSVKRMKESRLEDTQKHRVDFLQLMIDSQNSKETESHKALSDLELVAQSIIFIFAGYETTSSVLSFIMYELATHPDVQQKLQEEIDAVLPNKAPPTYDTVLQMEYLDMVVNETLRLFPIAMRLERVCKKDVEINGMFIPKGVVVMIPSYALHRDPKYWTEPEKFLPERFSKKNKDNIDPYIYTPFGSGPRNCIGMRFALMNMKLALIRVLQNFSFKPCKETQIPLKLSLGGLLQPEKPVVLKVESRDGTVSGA
Cytochrome P450 1A2 (Homo sapiens), sequence (P05177 whole entry, looked up): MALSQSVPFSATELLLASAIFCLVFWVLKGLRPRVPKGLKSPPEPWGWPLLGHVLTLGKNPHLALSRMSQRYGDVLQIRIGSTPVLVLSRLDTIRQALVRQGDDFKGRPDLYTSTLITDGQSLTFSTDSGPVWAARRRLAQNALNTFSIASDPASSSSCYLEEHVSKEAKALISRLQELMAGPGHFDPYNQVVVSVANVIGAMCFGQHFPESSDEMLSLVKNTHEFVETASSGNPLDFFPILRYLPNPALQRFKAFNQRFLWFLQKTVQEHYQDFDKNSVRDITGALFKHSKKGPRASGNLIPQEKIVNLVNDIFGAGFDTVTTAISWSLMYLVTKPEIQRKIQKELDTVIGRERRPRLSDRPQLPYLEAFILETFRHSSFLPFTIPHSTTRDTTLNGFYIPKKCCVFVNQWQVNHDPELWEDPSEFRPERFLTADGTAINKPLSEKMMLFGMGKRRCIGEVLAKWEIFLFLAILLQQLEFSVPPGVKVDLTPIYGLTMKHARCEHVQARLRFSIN
Voltage-gated inwardly rectifying potassium channel KCNH2 (Homo sapiens), sequence (Q12809 whole entry, looked up): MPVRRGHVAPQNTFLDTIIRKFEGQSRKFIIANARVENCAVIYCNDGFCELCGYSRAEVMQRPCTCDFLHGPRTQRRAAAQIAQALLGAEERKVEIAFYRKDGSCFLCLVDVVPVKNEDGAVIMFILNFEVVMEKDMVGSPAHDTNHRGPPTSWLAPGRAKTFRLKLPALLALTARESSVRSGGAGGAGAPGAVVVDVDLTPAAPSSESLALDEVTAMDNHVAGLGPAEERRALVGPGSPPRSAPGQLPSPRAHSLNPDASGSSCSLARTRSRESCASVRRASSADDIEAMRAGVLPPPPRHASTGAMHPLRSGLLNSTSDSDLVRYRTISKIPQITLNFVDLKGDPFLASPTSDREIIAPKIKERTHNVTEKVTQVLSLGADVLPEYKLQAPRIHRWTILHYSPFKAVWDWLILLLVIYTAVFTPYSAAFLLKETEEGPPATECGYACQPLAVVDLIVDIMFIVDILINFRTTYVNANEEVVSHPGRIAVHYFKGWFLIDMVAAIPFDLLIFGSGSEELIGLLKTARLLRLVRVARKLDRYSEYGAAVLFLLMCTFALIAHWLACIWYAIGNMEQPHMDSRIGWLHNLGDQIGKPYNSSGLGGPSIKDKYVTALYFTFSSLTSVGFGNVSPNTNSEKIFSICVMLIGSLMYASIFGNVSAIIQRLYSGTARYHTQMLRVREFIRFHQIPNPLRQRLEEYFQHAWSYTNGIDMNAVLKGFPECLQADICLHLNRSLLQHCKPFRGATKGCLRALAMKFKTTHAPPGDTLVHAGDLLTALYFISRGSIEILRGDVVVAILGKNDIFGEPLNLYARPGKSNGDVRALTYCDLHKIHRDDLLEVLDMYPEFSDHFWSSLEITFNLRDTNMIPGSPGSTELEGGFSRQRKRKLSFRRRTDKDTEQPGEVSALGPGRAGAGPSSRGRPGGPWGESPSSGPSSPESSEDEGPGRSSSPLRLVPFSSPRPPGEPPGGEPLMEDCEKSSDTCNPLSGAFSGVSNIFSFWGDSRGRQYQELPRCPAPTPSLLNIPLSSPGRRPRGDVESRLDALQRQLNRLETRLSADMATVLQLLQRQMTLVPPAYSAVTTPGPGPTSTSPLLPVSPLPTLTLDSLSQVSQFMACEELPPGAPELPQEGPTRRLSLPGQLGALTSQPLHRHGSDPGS
Cytochrome P450 2C9 (Homo sapiens), sequence (P11712 whole entry, looked up): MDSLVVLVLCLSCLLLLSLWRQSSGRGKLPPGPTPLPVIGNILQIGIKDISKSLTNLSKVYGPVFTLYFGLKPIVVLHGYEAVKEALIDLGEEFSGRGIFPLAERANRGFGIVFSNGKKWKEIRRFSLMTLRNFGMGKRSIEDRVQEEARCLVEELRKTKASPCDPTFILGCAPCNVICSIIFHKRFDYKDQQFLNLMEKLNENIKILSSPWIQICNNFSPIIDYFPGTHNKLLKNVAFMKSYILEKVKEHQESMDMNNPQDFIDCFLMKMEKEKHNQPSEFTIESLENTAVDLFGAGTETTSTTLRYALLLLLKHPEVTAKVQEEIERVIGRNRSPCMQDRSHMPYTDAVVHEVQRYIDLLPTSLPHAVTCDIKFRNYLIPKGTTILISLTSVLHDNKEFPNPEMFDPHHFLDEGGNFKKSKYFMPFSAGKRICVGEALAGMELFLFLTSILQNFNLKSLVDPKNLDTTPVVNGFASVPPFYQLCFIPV
Cytochrome P450 2C19 (Homo sapiens), sequence (P33261 whole entry, looked up): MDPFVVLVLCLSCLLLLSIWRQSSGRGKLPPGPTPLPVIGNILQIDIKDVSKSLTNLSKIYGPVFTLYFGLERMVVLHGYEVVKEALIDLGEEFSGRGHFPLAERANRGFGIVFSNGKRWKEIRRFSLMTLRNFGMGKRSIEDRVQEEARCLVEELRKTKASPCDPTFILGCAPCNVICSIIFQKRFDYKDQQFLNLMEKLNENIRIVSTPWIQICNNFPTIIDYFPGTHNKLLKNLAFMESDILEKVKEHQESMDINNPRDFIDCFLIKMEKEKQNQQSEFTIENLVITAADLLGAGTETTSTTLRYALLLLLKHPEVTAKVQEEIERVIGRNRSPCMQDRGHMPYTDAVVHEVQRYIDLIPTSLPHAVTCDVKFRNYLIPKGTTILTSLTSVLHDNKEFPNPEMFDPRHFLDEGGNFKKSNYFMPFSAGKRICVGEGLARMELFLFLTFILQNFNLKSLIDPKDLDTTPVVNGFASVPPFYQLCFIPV

As for `CN1CCC(O)(c2ccc(F)cc2)C(C(=O)c2ccc(F)cc2)C1` (stereo unspecified), the Potency entry in experiment [1], in experiment [2], in experiment [4], in experiment [5] and in experiment [6] was “inactive” in each case. For the same compound, the Potency in experiment [3] was 17.4 µM (active).

As to `NC(=O)O`, the Potency result in experiment [1], in experiment [2], in experiment [3], in experiment [4], in experiment [5] and in experiment [6] was “inactive” throughout. The Potency entry in experiment [7] and in experiment [8] was “inactive” throughout.

In the case of `[O]=[Cd]`, the Potency result in experiment [1], in experiment [2], in experiment [3], in experiment [4], in experiment [5] and in experiment [6] was “inactive” each time. Moreover, the Potency entry in experiment [7] and in experiment [8] was “inactive” each time.

Consider `Cc1nc(N)nc(N)n1`, for which the Potency entry in experiment [1], in experiment [2], in experiment [3], in experiment [4], in experiment [5] and in experiment [6] was “inactive” each time. The Potency result in experiment [7] and in experiment [8] was “inactive” in each case.

As to `CN(N=O)C(N)=O`, the Potency result in experiment [1], in experiment [2], in experiment [3], in experiment [4], in experiment [5] and in experiment [6] was “inactive” each time. Also, the Potency entry in experiment [7] and in experiment [8] was “inactive” throughout.

As to `Cc1nnc2n1-c1sc(CCC(=O)N3CCOCC3)cc1C(c1ccccc1Cl)=NC2`, the Potency entry in experiment [1], in experiment [2], in experiment [3], in experiment [4], in experiment [5] and in experiment [6] was “inactive” each time. The Potency result in experiment [7] was “inactive”.

Consider `CCc1cc2c(s1)-n1c(C)nnc1CN=C2c1ccccc1Cl`, for which the Potency result in experiment [1], in experiment [2], in experiment [3], in experiment [4], in experiment [5] and in experiment [6] was “inactive” throughout. The Potency result in experiment [7] and in experiment [8] was “inactive” in each case.

`CC(Cl)(Cl)[N+](=O)[O-]`: the Potency result in experiment [1], in experiment [2], in experiment [3], in experiment [4], in experiment [5] and in experiment [6] was “inactive” throughout. Moreover, the Potency entry in experiment [7] and in experiment [8] was “inactive” throughout.

As for `O=[N+]([O-])c1ccc2c3c(cccc13)CC2`, the Potency result in experiment [1], in experiment [2], in experiment [3], in experiment [5] and in experiment [7] was “inactive” throughout. The Potency in experiment [4] was 35.6 µM (active); in experiment [6] it was 2.24 µM (active).

Consider `CCCCc1c(C)nc(NCC)[nH]c1=O`, for which the Potency entry in experiment [1], in experiment [2], in experiment [3], in experiment [5], in experiment [7] and in experiment [8] was “inactive” each time. Also, the Potency in experiment [4] is 79.6 µM (active); in experiment [6], 17.8 µM (active).

Take `COc1cc(OC)nc(Oc2cccc(Oc3nc(OC)cc(OC)n3)c2C(=O)O)n1`: the Potency result in experiment [1], in experiment [2], in experiment [3], in experiment [4], in experiment [5] and in experiment [6] was “inactive” each time. The Potency entry in experiment [7] and in experiment [8] was “inactive” throughout.

Turning to `CNC(=O)Oc1c(C(C)(C)C)cc(C)cc1C(C)(C)C`, the Potency entry in experiment [1], in experiment [2], in experiment [3], in experiment [6] and in experiment [7] was “inactive” each time. The Potency was 2.83 µM (active) in experiment [4], 6.33 µM (active) in experiment [5] and 2.83 µM (active) in experiment [8].

On to `CN1CCC(N(Cc2ccccc2)c2ccccc2)CC1`, for which the Potency result in experiment [1], in experiment [2], in experiment [4], in experiment [5], in experiment [6] and in experiment [8] was “inactive” throughout. The Potency in experiment [3] was 0.309 µM (active); in experiment [7], 5.35 µM (active).

As to `O=C1OC(CCN2CCCCC2)OC1(c1ccccc1)c1ccccc1` (stereo unspecified), the Potency entry in experiment [1] and in experiment [2] was “inactive” each time. Besides, the Potency was 0.871 µM (active) in experiment [3], 38.9 µM (active) in experiment [4], 15.5 µM (active) in experiment [5] and 0.848 µM (active) in experiment [7].

Consider `CC(C1CC1)C(O)(Cn1cncn1)c1ccc(Cl)cc1` (stereo unspecified), for which the Potency entry in experiment [1], in experiment [2] and in experiment [7] was “inactive” in each case. Also, the Potency in experiment [3] was 35.4 µM (active); in experiment [4], 0.354 µM (active); in experiment [5] it was 0.126 µM (active); in experiment [8], 0.888 µM (active).

Take `NC1=NC(=O)C(c2ccccc2)O1` (stereo unspecified): the Potency result in experiment [1], in experiment [2], in experiment [3], in experiment [4], in experiment [5] and in experiment [6] was “inactive” throughout. For the same compound, the Potency entry in experiment [7] and in experiment [8] was “inactive” in each case.

With `CC1(C(=O)Nc2ccc(O)c(Cl)c2Cl)CCCCC1`, the Potency result in experiment [1], in experiment [2] and in experiment [7] was “inactive” each time. The Potency was 71 µM (active) in experiment [3], 11.2 µM (active) in experiment [4] and 35.6 µM (active) in experiment [5].

For the compound `CCOP(=S)(OCC)SCSP(=S)(OCC)OCC`, the Potency in experiment [1] was 35.6 µM (active); in experiment [2], 17.8 µM (active); in experiment [3], 35.6 µM (active); in experiment [4], 0.399 µM (active); in experiment [5], 0.796 µM (active); in experiment [6] it was 15.9 µM (active). Besides, in experiment [8], the Potency is 1.26 µM (active). Further, the Potency result in experiment [7] was “inactive”.

`COc1cccc2c1cc([N+](=O)[O-])c1c(C(=O)O)cc3c(c12)OCO3`: the Potency entry in experiment [1], in experiment [2], in experiment [3] and in experiment [7] was “inactive” each time. The Potency was 79.6 µM (active) in experiment [4], 28.3 µM (active) in experiment [5], 39.9 µM (active) in experiment [6] and 22.4 µM (active) in experiment [8].

Regarding `CCCSC(=O)Cl`, the Potency result in experiment [1], in experiment [2], in experiment [3], in experiment [4], in experiment [5] and in experiment [6] was “inactive” throughout. The Potency result in experiment [7] and in experiment [8] was “inactive” throughout.

Turning to `CCC/C(=N\OCC)C1=C(O)CC(CC(C)SCC)CC1=O` (stereo unspecified), the Potency entry in experiment [1], in experiment [2], in experiment [7] and in experiment [8] was “inactive” each time. For the same compound, the Potency in experiment [3] is 11.3 µM (active); in experiment [4], 8.99 µM (active); in experiment [5], 31.9 µM (active); in experiment [6], 35.8 µM (active).

Take `Cc1ncsc1CCCl`: the Potency entry in experiment [1], in experiment [2], in experiment [3], in experiment [4], in experiment [5] and in experiment [6] was “inactive” each time. Besides, the Potency entry in experiment [7] and in experiment [8] was “inactive” in each case.

Take `O=CNC(N1CCN(C(NC=O)C(Cl)(Cl)Cl)CC1)C(Cl)(Cl)Cl` (stereo unspecified): the Potency result in experiment [1], in experiment [2], in experiment [6] and in experiment [7] was “inactive” throughout. Besides, the Potency in experiment [3] is 31.7 µM (active); in experiment [4] it was 7.96 µM (active); in experiment [5] it was 35.6 µM (active); in experiment [8], 7.96 µM (active).

`CNCC(=O)c1ccc(O)c(O)c1`: the Potency entry in experiment [1], in experiment [2], in experiment [3], in experiment [4], in experiment [5] and in experiment [6] was “inactive” throughout. In addition, the Potency entry in experiment [7] and in experiment [8] was “inactive” in each case.

As to `NC(=O)c1cc([N+](=O)[O-])cc([N+](=O)[O-])c1`, the Potency entry in experiment [1], in experiment [2], in experiment [3], in experiment [4], in experiment [5] and in experiment [6] was “inactive” in each case. Further, the Potency result in experiment [7] and in experiment [8] was “inactive” throughout.
